This is part of a sample that, as a whole, favours compounds with a hit. Of some 79,000 tested, about 15% had one in any assay. Values without a mark were called inactive. Activity calls are given as the source filed them. Cut-off read from the data, not from the text of the source: active = growth inhibition above about 70%; inactive = the rest.
How the values were obtained:
[1] = NCI Yeast Anticancer Drug Screen. Data for the wt1 strain (AID 149);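 note: 0% = growth of vehicle-treated wt1 cultures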; conditions: S. cerevisiae wt1 strain (SPY 50644) growth inhibition, active compounds read high
Method in brief: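 Using yeast strain wt1, compound-induced growth inhibition was determined against vehicle-treated cultures.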

[2] = NCI Yeast Anticancer Drug Screen. Data for the rad50EPP+ strain (AID 151);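 note: 0% = growth of vehicle-treated control cultures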; conditions: S. cerevisiae rad50 mutant strain, active compounds read high
Method in brief: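 Read-out is yeast growth inhibition relative to vehicle; cells used were the rad50EPP+ strain.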

[3] = NCI Yeast Anticancer Drug Screen. Data for the mgt1 strain (AID 153); conditions: S. cerevisiae mgt1 mutant growth inhibition, active compounds read high
Method in brief: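 Measured: inhibition of mgt1 yeast growth by compound, normalized to vehicle-treated cultures.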

[4] = NCI Yeast Anticancer Drug Screen. Data for the rad50 strain (AID 155);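 note: 0% = growth of vehicle-only cultures of the same strain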; conditions: S. cerevisiae rad50 strain growth inhibition, active compounds read high
Method in brief: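 Relative growth inhibition (compound vs vehicle) was measured in yeast with a defined repair-gene alteration.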

[5] = NCI Yeast Anticancer Drug Screen. Data for the mec2-1 strain (AID 157); conditions: S. cerevisiae mec2-1 strain, active compounds read high
Method in brief: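 Using mec2-1 yeast: add compound, measure growth, express inhibition versus vehicle-treated cultures.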

[6] = NCI Yeast Anticancer Drug Screen. Data for the rad14 strain (AID 159);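 note: 0% = growth of vehicle-treated control cultures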; conditions: S. cerevisiae rad14 strain growth inhibition, active compounds read high
Method in brief: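 Screen for anticancer potential: a yeast strain altered in DNA damage repair is grown with compound, and reduced growth is quantified against vehicle controls.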

[7] = NCI Yeast Anticancer Drug Screen. Data for the sgs1 mgt1 strain (AID 161);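 note: 0% = growth of cultures given vehicle only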; conditions: S. cerevisiae sgs1 mgt1 strain, active compounds read high
Method in brief: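 Yeast cells carrying a defined DNA-repair defect were exposed to test compounds. Growth inhibition was measured relative to vehicle-treated controls.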

[8] = NCI Yeast Anticancer Drug Screen. Data for the CLN2oe strain (AID 163);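 note: 0% = growth of vehicle-only control cultures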; conditions: S. cerevisiae CLN2oe strain, active compounds read high
Method in brief: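 Whole-cell yeast growth assay. A strain engineered for altered cell-cycle control received compound, and inhibition relative to vehicle-treated cultures was recorded.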

[9] = NCI Yeast Anticancer Drug Screen. Data for the cln2 rad14 strain (AID 165);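 note: 0% = growth equal to vehicle treated cultures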; conditions: S. cerevisiae cln2 rad14 strain, active compounds read high
Method in brief: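 Yeast strain cln2 rad14, bearing defects in cell cycle control and DNA repair, serves as the test system; values reflect growth inhibition compared with vehicle.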

[10] = NCI Yeast Anticancer Drug Screen. Data for the bub3 strain (AID 167); conditions: S. cerevisiae bub3 mutant strain, active compounds read high
Method in brief: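 Screening used yeast with an engineered genetic alteration affecting cell cycle control. Compound-exposed cultures were compared with vehicle cultures, and reduced growth was taken as inhibition.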

[11] = NCI Yeast Anticancer Drug Screen. Data for the wt2 strain (AID 169);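 note: 0% = growth of vehicle-treated yeast cultures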; conditions: S. cerevisiae wt2 strain growth inhibition, active compounds read high
Method in brief: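 Treated yeast vs. vehicle-treated yeast: growth inhibition determined.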

[12] = NCI Yeast Anticancer Drug Screen. Data for the mlh1 strain (AID 171);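 note: 0% = growth of vehicle-treated control cultures of the same strain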; conditions: S. cerevisiae mlh1 strain growth inhibition, active compounds read high
Method in brief: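 A yeast strain with a defined genetic lesion serves as the test organism. Cultures receive compound or vehicle, and growth is measured.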

[13] = NCI Yeast Anticancer Drug Screen. Data for the sgs1 strain (AID 173);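 note: 0% = growth of vehicle-only control cultures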; conditions: S. cerevisiae sgs1 mutant, active compounds read high
Method in brief: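 A genetically defined yeast mutant is incubated with the test compound, and its growth is compared to that of the same strain given vehicle.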

[14] = NCI Yeast Anticancer Drug Screen. Data for the mlh1 rad18 strain (AID 175); conditions: S. cerevisiae mlh1 rad18 strain growth inhibition, active compounds read high
Method in brief: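 Steps: expose repair-defective yeast to compound; measure growth; express inhibition against vehicle-treated controls.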

[15] = NCI Yeast Anticancer Drug Screen. Data for the rad18 strain (AID 177); conditions: S. cerevisiae rad18 mutant growth inhibition, active compounds read high
Method in brief: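 Measured value is growth inhibition of a yeast strain bearing a DNA repair alteration, referenced to vehicle-treated cells.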

[16] = NCI Yeast Anticancer Drug Screen. Data for the rad52 strain (AID 147);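 note: 0% = growth of vehicle-treated control cultures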; conditions: S. cerevisiae rad52 mutant growth inhibition, active compounds read high
Method in brief: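 Here a repair-compromised yeast strain receives each compound; its growth is then quantified and normalised to vehicle-only controls.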

[17] = at 5.0 µM (retest, dose inferred, filed as 0.5)
[18] = at 50.0 µM (retest, dose inferred, filed as 5.0)

CC1=C2C(=C[C@@](C)(CO)[C@@H]2O)C(=O)[C@](C)(O)C12CC2
growth inhibition ([1]; at 1.2 µM): 1%
growth inhibition ([1]; at 3.7 µM): -1%
growth inhibition ([1]; at 11.0 µM): 0%
growth inhibition ([1]; at 33.0 µM): 0%
growth inhibition ([1]; at 100.0 µM): 25%
growth inhibition ([2]; at 1.2 µM): -3%
growth inhibition ([2]; at 3.7 µM): -1%
growth inhibition ([2]; at 11.0 µM): 1%
growth inhibition ([2]; at 33.0 µM): -2%
growth inhibition ([2]; at 100.0 µM): 1%
growth inhibition ([3]; at 1.2 µM): -3%
growth inhibition ([3]; at 3.7 µM): -1%
growth inhibition ([3]; at 11.0 µM): 0%
growth inhibition ([3]; at 33.0 µM): 2%
growth inhibition ([3]; at 100.0 µM): 0%
growth inhibition ([4]; at 1.2 µM): 2%
growth inhibition ([4]; at 3.7 µM): 2%
growth inhibition ([4]; at 11.0 µM): 11%
growth inhibition ([4]; at 33.0 µM): 31%
growth inhibition ([4]; at 50.0 µM): 33.8%
growth inhibition ([4]; at 100.0 µM): 70% (active)
growth inhibition ([5]; at 1.2 µM): 0%
growth inhibition ([5]; at 3.7 µM): 0%
growth inhibition ([5]; at 11.0 µM): 1%
growth inhibition ([5]; at 33.0 µM): 13%
growth inhibition ([5]; at 50.0 µM): 22.9%
growth inhibition ([5]; at 100.0 µM): 48%
growth inhibition ([6]; at 1.2 µM): 1%
growth inhibition ([6]; at 3.7 µM): -1%
growth inhibition ([6]; at 11.0 µM): 4%
growth inhibition ([6]; at 33.0 µM): 13%
growth inhibition ([6]; at 100.0 µM): 41%
growth inhibition ([7]; at 50.0 µM): 44%
growth inhibition ([8]; at 1.2 µM): -5%
growth inhibition ([8]; at 3.7 µM): -8%
growth inhibition ([8]; at 11.0 µM): -10%
growth inhibition ([8]; at 33.0 µM): -13%
growth inhibition ([8]; at 100.0 µM): -5%
growth inhibition ([9]; at 50.0 µM): 22.6%
growth inhibition ([10]; at 1.2 µM): -4%
growth inhibition ([10]; at 3.7 µM): -5%
growth inhibition ([10]; at 11.0 µM): -7%
growth inhibition ([10]; at 33.0 µM): -10%
growth inhibition ([10]; at 50.0 µM): -41%
growth inhibition ([10]; at 100.0 µM): -12%
growth inhibition ([11]; at 1.2 µM): -2%
growth inhibition ([11]; at 3.7 µM): 0%
growth inhibition ([11]; at 11.0 µM): 0%
growth inhibition ([11]; at 33.0 µM): 0%
growth inhibition ([11]; at 100.0 µM): 1%
growth inhibition ([12]; at 1.2 µM): 0%
growth inhibition ([12]; at 3.7 µM): 1%
growth inhibition ([12]; at 11.0 µM): 2%
growth inhibition ([12]; at 33.0 µM): 3%
growth inhibition ([12]; at 100.0 µM): 7%
growth inhibition ([13]; at 1.2 µM): 3%
growth inhibition ([13]; at 3.7 µM): 10%
growth inhibition ([13]; at 11.0 µM): 24%
growth inhibition ([13]; at 33.0 µM): 50%
growth inhibition ([13]; at 100.0 µM): 73% (active)
growth inhibition ([14]; at 50.0 µM): 11.7%
growth inhibition ([15]; at 1.2 µM): 37%
growth inhibition ([15]; at 3.7 µM): 74% (active)
growth inhibition ([15]; at 11.0 µM): 90% (active)
growth inhibition ([15]; at 33.0 µM): 93% (active)
growth inhibition ([15]; at 100.0 µM): 95% (active)

O=[N+]([O-])c1ccc(C=Cc2ccccc2)cc1.[C-]#[O+].[C-]#[O+].[C-]#[O+].[Cr]
growth inhibition ([16]; at 1.2 µM): 8%
growth inhibition ([16]; at 3.7 µM): 28%
growth inhibition ([16]; at 11.0 µM): 70% (active)
growth inhibition ([16]; at 33.0 µM): 88% (active)
growth inhibition ([16]; at 100.0 µM): 82% (active)
growth inhibition ([2]; at 1.2 µM): 10%
growth inhibition ([2]; at 3.7 µM): 32%
growth inhibition ([2]; at 11.0 µM): 62%
growth inhibition ([2]; at 33.0 µM): 71% (active)
growth inhibition ([2]; at 100.0 µM): 67%
growth inhibition ([4]; at 1.2 µM): 6%
growth inhibition ([4]; at 3.7 µM): 18%
growth inhibition [4, 17]: 39%
growth inhibition ([4]; at 11.0 µM): 54%
growth inhibition ([4]; at 33.0 µM): 83% (active)
growth inhibition [4, 18]: 95% (active)
growth inhibition ([4]; at 50.0 µM): 76.9% (active)
growth inhibition ([4]; at 100.0 µM): 79% (active)
growth inhibition ([5]; at 1.2 µM): 0%
growth inhibition ([5]; at 3.7 µM): 1%
growth inhibition [5, 17]: 5%
growth inhibition ([5]; at 11.0 µM): 8%
growth inhibition ([5]; at 33.0 µM): 71% (active)
growth inhibition [5, 18]: 86% (active)
growth inhibition ([5]; at 50.0 µM): 79.8% (active)
growth inhibition ([5]; at 100.0 µM): 72% (active)
growth inhibition ([6]; at 1.2 µM): 3%
growth inhibition ([6]; at 3.7 µM): 12%
growth inhibition ([6]; at 11.0 µM): 53%
growth inhibition ([6]; at 33.0 µM): 83% (active)
growth inhibition ([6]; at 100.0 µM): 82% (active)
growth inhibition [7, 17]: 44%
growth inhibition [7, 18]: 95% (active)
growth inhibition ([7]; at 50.0 µM): 66%
growth inhibition ([8]; at 1.2 µM): -3%
growth inhibition ([8]; at 3.7 µM): -9%
growth inhibition ([8]; at 11.0 µM): -16%
growth inhibition ([8]; at 33.0 µM): 69%
growth inhibition ([8]; at 100.0 µM): 70% (active)
growth inhibition [9, 17]: 10%
growth inhibition [9, 18]: 91% (active)
growth inhibition ([9]; at 50.0 µM): 70.9% (active)
growth inhibition ([10]; at 1.2 µM): 2%
growth inhibition ([10]; at 3.7 µM): 10%
growth inhibition [10, 17]: -19%
growth inhibition ([10]; at 11.0 µM): 2%
growth inhibition ([10]; at 33.0 µM): 67%
growth inhibition [10, 18]: 91% (active)
growth inhibition ([10]; at 50.0 µM): 69.5%
growth inhibition ([10]; at 100.0 µM): 82% (active)
growth inhibition ([11]; at 1.2 µM): -1%
growth inhibition ([11]; at 3.7 µM): -1%
growth inhibition ([11]; at 11.0 µM): 7%
growth inhibition ([11]; at 33.0 µM): 80% (active)
growth inhibition ([11]; at 100.0 µM): 83% (active)
growth inhibition ([12]; at 1.2 µM): -1%
growth inhibition ([12]; at 3.7 µM): -1%
growth inhibition ([12]; at 11.0 µM): 9%
growth inhibition ([12]; at 33.0 µM): 65%
growth inhibition ([12]; at 100.0 µM): 71% (active)
growth inhibition ([13]; at 1.2 µM): 9%
growth inhibition ([13]; at 3.7 µM): 30%
growth inhibition ([13]; at 11.0 µM): 66%
growth inhibition ([13]; at 33.0 µM): 91% (active)
growth inhibition ([13]; at 100.0 µM): 88% (active)
growth inhibition [14, 17]: 68%
growth inhibition [14, 18]: 96% (active)
growth inhibition ([14]; at 50.0 µM): 62.1%
growth inhibition ([15]; at 1.2 µM): 70% (active)
growth inhibition ([15]; at 3.7 µM): 93% (active)
growth inhibition ([15]; at 11.0 µM): 94% (active)
growth inhibition ([15]; at 33.0 µM): 89% (active)
growth inhibition ([15]; at 100.0 µM): 86% (active)

COC(=O)C(F)C(Br)C(=O)OC (centres undefined)
growth inhibition ([1]; at 1.2 µM): -3%
growth inhibition ([1]; at 3.7 µM): 74% (active)
growth inhibition ([1]; at 11.0 µM): 97% (active)
growth inhibition ([1]; at 33.0 µM): 98% (active)
growth inhibition ([1]; at 100.0 µM): 99% (active)
growth inhibition ([2]; at 1.2 µM): 28%
growth inhibition ([2]; at 3.7 µM): 90% (active)
growth inhibition ([2]; at 11.0 µM): 97% (active)
growth inhibition ([2]; at 33.0 µM): 98% (active)
growth inhibition ([2]; at 100.0 µM): 97% (active)
growth inhibition ([3]; at 1.2 µM): 16%
growth inhibition ([3]; at 3.7 µM): 82% (active)
growth inhibition ([3]; at 11.0 µM): 98% (active)
growth inhibition ([3]; at 33.0 µM): 99% (active)
growth inhibition ([3]; at 100.0 µM): 99% (active)
growth inhibition ([4]; at 1.2 µM): -5%
growth inhibition ([4]; at 3.7 µM): 60%
growth inhibition [4, 17]: 88% (active)
growth inhibition ([4]; at 11.0 µM): 96% (active)
growth inhibition ([4]; at 33.0 µM): 98% (active)
growth inhibition [4, 18]: 99% (active)
growth inhibition ([4]; at 50.0 µM): 90.8% (active)
growth inhibition ([4]; at 100.0 µM): 98% (active)
growth inhibition ([5]; at 1.2 µM): 20%
growth inhibition ([5]; at 3.7 µM): 73% (active)
growth inhibition [5, 17]: 93% (active)
growth inhibition ([5]; at 11.0 µM): 95% (active)
growth inhibition ([5]; at 33.0 µM): 98% (active)
growth inhibition [5, 18]: 100% (active)
growth inhibition ([5]; at 50.0 µM): 93% (active)
